According to PubChem BioAssay (NCI):
The panel holds about 83,000 compounds, 20% with a hit somewhere; the sample as a whole holds those more often.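 Plates (96-well) were seeded with cells, treated with compound at one concentration, and incubated for 48 hours before percent growth was determined.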 Active and inactive are the calls of the source. Rule for the calls: active = growth percent below 10; inactive = the rest.

Legend:
Test in all cases: NCI-60 one-dose screen, 48 h (100 = growth as untreated, 0 = no growth, -100 = all killed)
[1] = system: MDA-MB-468 breast; conditions: 10 µM unless noted
[2] = system: NCI-H226 lung; conditions: 10 µM
[3] = system: NCI-H322M lung; conditions: 10 µM
[4] = system: HOP-62 NSCLC; conditions: 10 µM
[5] = system: NCI-H460 lung; conditions: 10 µM
[6] = system: NCI-H522 lung; conditions: 10 µM
[7] = system: A549/ATCC NSCLC; conditions: 10 µM
[8] = system: COLO 205 colon; conditions: 10 µM
[9] = system: DU-145 prostate; conditions: 10 µM
[10] = system: K-562 leukemia; conditions: 10 µM
[11] = system: SF-268 CNS; conditions: 10 µM
[12] = system: SF-295 CNS; conditions: 10 µM
[13] = system: SF-539 CNS; conditions: 10 µM
[14] = system: HT29 colon; conditions: 10 µM
[15] = system: SNB-19 CNS; conditions: 10 µM
[16] = system: PC-3 prostate; conditions: 10 µM
[17] = system: MOLT-4 leukemia; conditions: 10 µM
[18] = system: SR leukemia; conditions: 10 µM
[19] = system: RPMI-8226 leukemia; conditions: 10 µM
[20] = system: SK-OV-3 ovarian; conditions: 10 µM

Measured: growth

CCN(CC)CC[n+]1cc2cc(OC)c(OC)cc2c2ccc3cc4c(cc3c21)OCO4
active: [1] -27%

O=C(c1ccc(Cl)cc1)C(c1c[nH]c2ccccc12)c1c[nH]c2ccccc12
inactive: [3] 38.1% | [4] 16% | [12] 14.5% | [15] 22.4% | [20] 57.2%
active: [2] -50.8% | [5] -53.5% | [6] -82.6% | [7] 4.91% | [8] -87.9% | [9] -91.7% | [10] 0.546% | [11] 9.45% | [13] -94.2% | [14] -71.1% | [16] -33.2% | [17] -1.68% | [18] -12.2% | [19] -27.9% | [1] -71.1%

CN1CCc2c(sc3nc4n(-c5ccc(Cl)cc5)cnn4c(=O)c23)C1
inactive: [1] 81.7%

Fc1ccc(-c2csc(Nc3cccc(Nc4nc(-c5ccc(F)cc5)cs4)c3)n2)cc1
inactive: [2] 51.5% | [3] 60.1% | [4] 72.7% | [5] 40.4% | [7] 62.8% | [8] 75.7% | [9] 67.7% | [10] 36% | [11] 57.9% | [12] 90.4% | [13] 70.9% | [14] 62.3% | [15] 70.2% | [16] 35.2% | [17] 46.4% | [18] 51.4% | [19] 49.5% | [20] 86.8% | [1] 38.6%
active: [6] 6.23%

Cn1cc(-c2cc(N)n3nc(-c4cn(C)c5ccccc45)cc3n2)c2cc(F)ccc21
active: [2] -39.8% | [3] -19.1% | [4] -64.6% | [5] -61.6% | [6] -66.3% | [7] -23.5% | [8] -82.3% | [9] -2.27% | [10] 0.146% | [11] -63.1% | [12] -72.6% | [13] -81.6% | [14] -72.2% | [15] -6.35% | [16] -28% | [17] -14.4% | [18] 9.63% | [19] -13.3% | [20] -77.7% | [1] -36.3%

Cc1ccc(S(=O)(=O)N2CCN(S(=O)(=O)c3oc(-c4ccccc4)nc3C#N)CC2)cc1
inactive: [2] 69.2% | [3] 84.8% | [4] 100% | [5] 76.2% | [6] 64.1% | [7] 74.7% | [8] 92.3% | [9] 85.6% | [10] 66.1% | [11] 79.1% | [12] 132% | [13] 101% | [14] 80.2% | [15] 78.6% | [16] 75% | [17] 56.8% | [18] 31.4% | [19] 74.7% | [20] 87.9% | [1] 66.2%

CC1[C@H]2[C@H](C[C@H]3[C@@H]4CC=C5c6sc(Nc7cccc(Cl)n7)nc6CC[C@]5(C)[C@H]4CC[C@@]32C)O[C@]12CC[C@@H](C)CO2 (some centres not stated)
inactive: [2] 81.5% | [3] 102% | [4] 116% | [5] 85.7% | [6] 65.8% | [7] 96.1% | [8] 70.2% | [9] 99.1% | [10] 54.5% | [11] 86.9% | [12] 109% | [13] 110% | [14] 100% | [15] 96.6% | [16] 48% | [17] 79.8% | [18] 65.3% | [19] 56.5% | [20] 108% | [1] 93.6%

Cc1ccc(-c2nc(C#N)c(S(=O)(=O)N3CCN(S(C)(=O)=O)CC3)o2)cc1
inactive: [2] 85.6% | [3] 98.8% | [4] 95.6% | [5] 79.9% | [7] 92.9% | [9] 68.7% | [11] 88.5% | [12] 155% | [13] 40.3% | [15] 93.9% | [16] 68.3% | [20] 105%
active: [6] -86.6% | [8] -69.3% | [10] 6.88% | [14] -6.5% | [17] 0.383% | [18] 1.13% | [19] 4.64% | [1] -68.5%

COc1ccc(C2c3sc4ccc(C)cc4c3Oc3nc[nH]c(=O)c32)cc1 (configuration not stated)
inactive: [2] 80.5% | [3] 105% | [4] 69.4% | [5] 95.6% | [6] 42.7% | [7] 97.9% | [8] 103% | [9] 105% | [10] 36.2% | [11] 89.7% | [12] 107% | [13] 79.3% | [14] 112% | [15] 75.3% | [16] 74.9% | [17] 77.9% | [18] 39.4% | [19] 90.8% | [20] 81.2% | [1] 61.3%
